The results in this text go back to PubChem BioAssay (NCATS).

The target of assay [1] is T1, Hexokinase-4 (Homo sapiens) + Glucokinase regulatory protein (Homo sapiens) (UniProt P35557+Q14397). The assay is described as follows: qHTS assay for inhibitors of recombinant human GCK-GKRP interaction: Diaphorase-coupled assay (AID 743205). The method in brief: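 GST-GCK (10 nM) with FLAG-GKRP (10 nM), 5 mM glucose and 0.4 mM ATP in pH 7.6 Hepes; compounds preincubated 20 min with substrate. G6PDH/diaphorase coupling converts resazurin to resorufin, read kinetically (ex 525/em 590 nm) for 30 min.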
T1 sequence (P35557 whole entry, looked up): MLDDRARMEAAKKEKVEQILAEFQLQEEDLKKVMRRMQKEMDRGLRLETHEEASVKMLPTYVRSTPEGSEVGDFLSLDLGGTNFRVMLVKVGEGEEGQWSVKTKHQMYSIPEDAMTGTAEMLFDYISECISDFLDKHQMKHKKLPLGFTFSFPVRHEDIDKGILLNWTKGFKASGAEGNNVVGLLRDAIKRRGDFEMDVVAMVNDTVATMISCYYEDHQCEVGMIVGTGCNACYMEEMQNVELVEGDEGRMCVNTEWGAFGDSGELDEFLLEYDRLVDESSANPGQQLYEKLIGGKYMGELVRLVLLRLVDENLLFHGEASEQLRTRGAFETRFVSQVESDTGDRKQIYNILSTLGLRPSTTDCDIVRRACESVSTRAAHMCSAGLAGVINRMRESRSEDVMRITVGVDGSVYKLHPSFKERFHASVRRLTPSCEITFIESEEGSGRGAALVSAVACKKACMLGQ
T1 sequence (Q14397 whole entry, looked up): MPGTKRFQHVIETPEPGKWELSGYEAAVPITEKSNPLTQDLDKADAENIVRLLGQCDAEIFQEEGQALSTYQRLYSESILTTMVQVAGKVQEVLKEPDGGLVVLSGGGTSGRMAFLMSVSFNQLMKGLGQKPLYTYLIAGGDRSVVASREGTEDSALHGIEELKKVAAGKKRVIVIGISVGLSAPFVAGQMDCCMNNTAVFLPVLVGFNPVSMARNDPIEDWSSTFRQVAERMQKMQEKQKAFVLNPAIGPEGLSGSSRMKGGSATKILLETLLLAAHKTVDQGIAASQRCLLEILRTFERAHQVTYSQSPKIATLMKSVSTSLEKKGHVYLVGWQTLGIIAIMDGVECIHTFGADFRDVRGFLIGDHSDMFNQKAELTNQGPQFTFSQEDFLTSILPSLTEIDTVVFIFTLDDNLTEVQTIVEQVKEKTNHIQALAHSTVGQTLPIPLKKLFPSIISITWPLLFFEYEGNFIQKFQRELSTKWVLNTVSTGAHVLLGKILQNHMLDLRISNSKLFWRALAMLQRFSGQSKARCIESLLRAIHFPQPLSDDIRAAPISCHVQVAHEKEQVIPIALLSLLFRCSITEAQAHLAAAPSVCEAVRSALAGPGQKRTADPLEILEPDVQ
(In general: In qHTS, concentration-response curves come from the screen itself.)

Assay [2] has as its target T1, Hexokinase-4 (Homo sapiens) + Glucokinase regulatory protein (Homo sapiens). As to the kind of experiment: qHTS assay for inhibitors of recombinant human GCK-GKRP interaction: ADP-Glo assay (AID 743206).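 Also: plate controls were DMSO plus enzyme for no effect and no enzyme for full effect.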 The method in brief: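 Pin-transferred compounds meet a 15 nM GST-GCK/15 nM FLAG-GKRP/2 uM S6P mix (dispense concentrations). ATP is then added to 0.4 mM final with 5 mM glucose, and the reaction runs 60 min at room temperature. ADP is quantified luminescently.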

The target is the same in assay [3]. The assay is described as follows: qHTS assay for inhibitors of recombinant human GCK-GKRP interaction: HTRF assay (AID 743207).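 Also: 0% = DMSO with GCK present and -100% = DMSO wells lacking GCK.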 An outline of the steps:
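GST-GCK and FLAG-GKRP (5 nM each) were combined with 2 uM S6P in pH 7.1 Hepes/MgCl2/KCl/DTT buffer, then compound and anti-FLAG XL665/anti-GST K antibodies were added. After 60 min at room temperature, HTRF 665/615 nm emission was read.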

The nature of assay [4]: qHTS Assay for Identifying Gametocytocidal Compounds (AID 743244). Also: potency is read from the fitted curve at half-maximal effect.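 As to max response: % is scaled to controls: 0 for no effect and ±100 for the full control effect; actives lower the fluorescent signal which means gametocytes are killed.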 To be noted: P. falciparum 3D7 stage III-V gametocytes, alamarBlue, 72 h; max response: stronger effect = lower value. An outline of the steps: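 Compounds are pinned into medium, gametocytes (stage III–V, 3D7, 20,000 cells/well) added, and plates held 72 h at 37 °C in 5% CO2. AlamarBlue follows for 24 h before fluorescence reading.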

The nature of assay [5]: qHTS assay for measurement of the activity of small molecule inhibitors on Zika virus induced Caspase-3 activity in human astrocytoma cells (AID 1224859).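 Also: plate controls were ZIKV-infected untreated cells for no effect and uninfected cells for full effect.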 An outline of the steps: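 Human SNB-19 astrocytoma cells in RPMI 1640 with 10% FBS receive compound one hour ahead of Zika virus at 2 FFU/cell. After 6 h infection, caspase-3/7 activity is detected by Caspase-Glo luminescence.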

Assay [6] is described as follows: qHTS assay to identify small molecule inhibitors of chordoma cells - UCH-1 (AID 1259355). Also: nearly all actives have a fitted effect of over 55% in size. Also: potency is read from the fitted curve at half-maximal effect. The method in brief: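 A 48hr growth-inhibition format: each drug tested at 15 concentrations together with added auranofin, camptothecin, doxorubicin, rubitecan and topotecan, with cell viability quantified as CellTiter-Glo luminescence.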
Assay [7] can be described thus: qHTS assay to identify small molecule inhibitors of chordoma cells - UCH-2 (AID 1259356). Also: potency is read from the fitted curve at half-maximal effect.
A short description of assay [8]: qHTS profiling of the MIPE4 collection as inhibitors of Plasmodium falciparum (3D7) proliferation (AID 743344; call rule not given here;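 also: scaled between DMSO vehicle wells and 0.29 µM artemisinin as full inhibition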). To be noted: P. falciparum 3D7 in erythrocytes, SYBR Green DNA fluorescence, 72 h; at 28.5 µM (top of the series). The method in brief: (§1)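 Parasite DNA was quantified by SYBR Green I fluorescence (ex 485, em 535 nm) after overnight lysis in saponin/Triton buffer at room temperature. Cultures at 0.3% parasitemia and 2.5% hematocrit were first exposed to compound for 72 h at 37 C; signals were normalised to artemisinin (0.29 uM) and vehicle wells.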

Assay [9] is described as follows: qHTS profiling of the MIPE4 collection as inhibitors of Plasmodium falciparum (DD2) proliferation (AID 743345; call rule not given here). The note with it: P. falciparum Dd2 in erythrocytes, SYBR Green DNA, 72 h; at 28.5 µM (top of the series). An outline of the steps:
as §1

Assay [10] is described as follows: qHTS profiling of the MIPE4 collection as inhibitors of Plasmodium falciparum (DD2) proliferation (Rep 2) (AID 743346; call rule not given here). The note with it: P. falciparum Dd2 in erythrocytes, SYBR Green DNA, 72 h; at 28.5 µM (top of the series). The method in brief: as §1
A short description of assay [11]: qHTS profiling of the MIPE4 collection as inhibitors of Plasmodium falciparum (HB3) proliferation (AID 743347; call rule not given here;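 also: plate controls were DMSO vehicle wells for no effect and artemisinin wells for full effect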). The note with it: P. falciparum HB3 in erythrocytes, SYBR Green DNA, 72 h; at 28.5 µM (top of the series). An outline of the steps:
as §1

A short description of assay [12]: qHTS profiling for inhibitors of Plasmodium falciparum (3D7) proliferation (AID 743322).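 Also: infected erythrocytes exposed to compound for 72 h before lysis; 100% = DMSO vehicle wells and 0% = 0.29 µM artemisinin.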 To be noted: P. falciparum 3D7 proliferation; at 28.7 µM (top of the series) unless noted. An outline of the steps: as §1
The nature of assay [13]: qHTS profiling for inhibitors of Plasmodium falciparum (DD2) proliferation (AID 743323; call rule not given here). To be noted: lower = more inhibition; at 28.7 µM (top of the series) unless noted. An outline of the steps: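 Parasite DNA quantified by SYBR Green fluorescence (ex 485, em 535 nm) after saponin/Triton lysis and overnight dark incubation. Cultures: 0.3% parasitemia, 2.5% hematocrit, 72 h, 37 C; data scaled between DMSO and 0.29 uM artemisinin.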

A short description of assay [14]: qHTS profiling for inhibitors of Plasmodium falciparum (HB3) proliferation (AID 743324).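 Also: 100% = DMSO vehicle wells and 0% = artemisinin-treated control wells.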 The note with it: Plasmodium falciparum HB3 blood-stage proliferation; at 28.7 µM (top of the series). The method in brief:
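SYBR Green fluorescence (485 ex/535 em) of lysed cultures, incubated overnight at room temperature in the dark, quantifies parasite DNA. Infected erythrocytes at 0.3% parasitemia and 2.5% hematocrit were exposed 72 h; values normalized to DMSO and 0.29 uM artemisinin controls.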

Several values for one entry are separate records, joined by “and”; a condition that tells them apart may be missing. Equal entries are not always repeated. Inconclusive results are not listed. A structure can be active in one record and inactive in another. Activity calls are given as the source filed them. Unless noted, calls follow the shape of the dose curve; as a rule, active = well fitted curve in the direction sought with a large enough effect; inconclusive = small, poorly fitted or top-dose-only effect, or another doubt; inactive = no such curve, though single readings can be large; an effect the other way counts as inactive or inconclusive.

For the compound `Cc1nnc(SCC2=C(C(=O)O)N3C(=O)[C@@H](NC(=O)Cn4cnnn4)[C@H]3SC2)s1`, the result in assay [1], in [2] and in assay [5] was inactive. The Potency result in [3], in assay [6] and in assay [7] was “inactive” in each case. Besides, the max response in assay [4] is 5.06% (inactive) and 32.1% (inactive).
For the compound `N[C@@H](COP(=O)(O)O)C(=O)O`, the outcome in assay [1], in [2] and in assay [5] was inactive. For the same compound, the Potency result in assay [3], in assay [6] and in assay [7] was “inactive” in each case. For the same compound, the max response in assay [4] was -4.33% (inactive) and 12% (inactive).
`CC(C)COCC(CN(Cc1ccccc1)c1ccccc1)N1CCCC1` (configuration not stated): the result in [1], in [2] and in assay [5] was inactive. Moreover, the Potency in [4] is 22.4 µM (active). Besides, in assay [4], the max response was 9.9% (inactive). This compound displayed a parasite growth, % of DMSO control in assay [8] of 5.43%. Moreover, the parasite growth remaining, % of DMSO control (lower = more inhibition) in assay [9] is 7.8%. This compound returned a parasite growth, % of control (lower = inhibition) in assay [10] of 16%. The compound also returned a growth, % of control in assay [11] of 2.98%. The Potency result in assay [6] and in assay [7] was “inactive” in each case.
Take `NC/C=C/C(=O)O`: the result in assay [1], in assay [2] and in assay [5] was inactive. Also, the Potency entry in assay [3], in assay [6] and in [7] was “inactive” in each case. The max response in [4] is 18.4% (inactive) and 29.6% (inactive).
With `CN(C)CCN(Cc1cccs1)c1ccccn1`, the outcome in assay [1], in [2] and in assay [5] was inactive. Besides, the max response in [4] was -13% (inactive) and 5.58% (inactive). In addition, the Potency entry in assay [6] and in assay [7] was “inactive” in each case.
Consider `COc1cc(C(=O)OCCCN2CCCN(CCCOC(=O)c3cc(OC)c(OC)c(OC)c3)CC2)cc(OC)c1OC`, for which the outcome in assay [1], in assay [2] and in [5] was inactive. Moreover, the Potency entry in assay [3] and in assay [7] was “inactive” throughout. In addition, the max response in assay [4] was -8.17% (inactive) and 18.7% (inactive).
For `COCC(=O)O[C@]1(CCN(C)CCCc2nc3ccccc3[nH]2)CCc2cc(F)ccc2[C@@H]1C(C)C`, the outcome in assay [1], in [2] and in assay [5] was inactive. Moreover, the Potency in assay [4] is 2.64 µM (active) and 1.41 µM (active); in assay [6], 31.6 µM (active); in assay [7] it was 14.6 µM (active). Further, in assay [12], the remaining parasite growth % (stronger effect = lower value) is -2.7%. For the same compound, the activity, percent of control in assay [13] is -0.639%. Besides, in assay [14], the remaining proliferation (% of control), lower = more inhibition is -1.39%.
Consider `CCN(CC)CCNC(=O)c1cc(S(C)(=O)=O)ccc1OC`, for which the result in [1], in assay [2] and in assay [5] was inactive. Also, the Potency entry in assay [3], in assay [6] and in [7] was “inactive” in each case. Also, in [4], the max response is -4.07% (inactive).
With `Cc1nc2sccn2c(=O)c1CCN1CCC(=C(c2ccc(F)cc2)c2ccc(F)cc2)CC1`, the result in [1], in assay [2] and in assay [5] was inactive. Moreover, the Potency result in assay [3], in assay [6] and in assay [7] was “inactive” throughout. In addition, the max response in assay [4] was -7.25% (inactive) and 26.8% (inactive).
